# Bioassay records deposited in PubChem by several laboratories.
# MPTP block = blocks calcium-induced mitochondrial swelling | isolated mouse mitochondria, Ca2+ swelling absorbance, 30 min | inhibition, % at 10 µM | actives 1.4% (n = 360,000);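 active = inhibition of 50% or more, scaled per plate between neutral and stimulator controls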;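 note: 0% = DMSO wells given calcium and 100% = 1 mM EGTA wells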
# F508del corr = correctors of CFTR F508del function in bronchial epithelial cells; CFBE cells, YFP halide quenching; stimulated with forskolin plus potentiator P3; % fluorescence drop versus neutral controls; activity (quench increase), % at 7.58 µM; actives 0.36% (n = 350,000);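 active = mean added fluorescence quench of at least 8% versus neutral control, with both replicates also reaching 8%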;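 note: cells transiently co-express mutant CFTR-F508del with the halide-sensitive YFP; corrector assay measuring rescue of mutant channel to the surface after 24 h compound exposure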
# SKN-1 block = C. elegans SKN-1 inhibition; C. elegans VP596 Pgst-4::GFP/RFP ratio, acrylamide-induced, 24 h; inhibition, % at 21.8 µM; actives 0.49% (n = 360,000); AID 624304;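 active = interference check ratio from 0.5 to 1.5 plus GFP to RFP signal ratio inhibition reaching or exceeding a fixed threshold, cut at about 30% in these data, passing the limit was not always enough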
# ATG4B inh = inhibitors of human ATG4B cysteine protease | ATG4B cleavage of LC3-PLA2, NBD-HPC fluorescence, 1 h | inhibition, % at 8.33 µM | actives 0.51% (n = 340,000) | AID 504462; in the data active = inhibition above about 40%
# NRP1-CendR mod = modulators of CendR peptide binding to human neuropilin-1; O14786; FAM-RPARPAR peptide binding to NRP-1, fluorescence polarization; inhibition, % at 25 µM; actives 0.85% (n = 360,000);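 active = inhibition or corrected inhibition above about 18%, plus a signal ratio from 0.5 to 1.5, limit read from the data, passing the limit was not always enough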
# ATG4B conf = ATG4B (human) inhibition, single-dose confirmed. shares compounds with ATG4B inh. ATG4B protease fluorescent substrate cleavage assay. inhibition, % at 8.33 µM. actives 92% (n = 320); in the data active = inhibition above about 39%
# PLA2 counter = inhibits human PLA2, flagging false ATG4B inhibitors; shares compounds with ATG4B inh; purified PLA2, NBD-C6-HPC fluorescence, 45 min; inhibition, % at 8.33 µM; actives 66% (n = 1,600); AID 588402; in the data active = inhibition above about 50%
# * marks the source's active call; other numbers are inactive results; / = no result shown. In the library only some 2.7% were active in any assay of this set; here they are far more common.
SMILES,MPTP block,F508del corr,SKN-1 block,ATG4B inh,NRP1-CendR mod,PLA2 counter,others
Cc1nc(N2CCN(C(=O)c3ccco3)CC2)c2c3c(sc2n1)CCCC3,1,/,11,68*,4,67*,
O=C(CCCOc1ccc(Cl)cc1Cl)N1CCc2ccccc2C1,1,/,12,50*,29*,51*,
COc1ccc(OC)c(-c2csc(NC(=O)c3ccccc3F)n2)c1,2,5,9,17,14,/,
CO[C@H]1CN(C)C(=O)c2cc(NS(=O)(=O)c3ccccc3)ccc2OC[C@H](C)N(C(=O)NC(C)C)C[C@H]1C,/,2,/,/,/,/,
C[C@H](CO)N1C[C@H](C)[C@@H](CN(C)S(=O)(=O)c2cccs2)Oc2ccc(NC(=O)CCCN(C)C)cc2C1=O,/,1,/,/,/,/,
Brc1ccc2c(c1)C(c1ccc(N3CCOCC3)cc1)=NNC(c1cccs1)=N2,3,/,-1,66*,-51,65*,
CC=Cc1ccc2n(c1=O)C[C@@H]1[C@@H](CO)[C@H](C(=O)NC3CCCC3)N(C(=O)C3CC3)[C@H]21 (mixture of isomers),/,1,/,/,/,/,
CCOC(=O)c1ccc(N=C2SC(C(=O)Nc3ccc(C(=O)O)cc3)CC(=O)N2Cc2cccs2)cc1 (stereo not given),0,-2,7,55*,1,55*,
C[C@@H]1CCCCO[C@H](CN(C)C(=O)NC2CCCCC2)[C@@H](C)CN([C@@H](C)CO)C(=O)c2cc(NC(=O)C3CCCCC3)ccc2O1,/,0,/,/,/,/,
Cc1cccc(N2C(=O)/C(=C/c3cccnc3)SC2=S)c1,1,1,-10,10,8,/,
CCc1ccc(Nc2ccc(C(N)=O)cc2[N+](=O)[O-])cc1,19,-3,-12,72*,-5,81*,
CCOc1ccc(C2=NNC(c3cccs3)=Nc3ccc(OC)cc32)cc1,-1,/,-4,59*,0,73*,
CO[C@H]1CN(C)C(=O)c2ccc(NC(C)=O)cc2OC[C@@H](C)N(C(=O)Cc2cccnc2)C[C@@H]1C,/,2,/,/,/,/,
C[C@@H]1CN([C@H](C)CO)C(=O)CCCn2nncc2CO[C@@H]1CN(C)S(=O)(=O)c1ccc(-c2ccccc2)cc1,/,0,/,/,/,/,
COc1ccc2sc3cccc(NCCN(C)C)c3c(=O)c2c1,3,12*,16,/,-36,/,
CCOc1ccc2nc(NC(=O)c3ccco3)sc2c1,-1,4,35*,2,-9,/,
C[C@H](CO)N1C[C@H](C)[C@H](CN(C)C(=O)Nc2cccc3ccccc23)Oc2ccc(NC(=O)Cc3cn(C)c4ccccc34)cc2C1=O,/,1,/,/,/,/,
COc1ccc(-n2c(SC(CN3CCCCC3)CN3CCCC3=O)nc3ccccc3c2=O)cc1 (stereo not given),-1,/,3,63*,4,67*,
Cc1noc(/C=C/c2ccco2)c1S(=O)(=O)N1CCC(C(=O)N2CCc3ccccc3C2)CC1,7,/,8,73*,-40,75*,
CC(NC(=O)COc1ccccc1-c1ccccc1)c1ccccc1 (stereo not given),6,-3,-1,42*,-13,52*,
O=C(CSc1nc2c(c(=O)n1-c1ccc(Cl)cc1)SCC2)Nc1nccs1,-1,/,-35,61*,9,80*,
CCCN1C[C@H](C)[C@H](OC)CN(C)C(=O)c2cc(NS(=O)(=O)c3ccccc3)ccc2OC[C@@H]1C,/,1,/,/,/,/,
COCC#Cc1ccc([C@H]2[C@@H](CO)N3CCCCN(Cc4cccnc4)C[C@@H]23)cc1,/,-1,/,/,/,/,
Cc1ccc(S(=O)(=O)Nc2ccccc2/C=N/c2nc3ccccc3n2C(C)C)cc1,2,-2,2,55*,-7,43,ATG4B conf=57*
Cc1cc(C(=O)N2CCCC(C(=O)c3ccc(Oc4ccccc4)cc3)C2)n[nH]1 (stereo not given),-1,-2,21,46*,2,39,ATG4B conf=62*
CNC[C@H]1Oc2ccc(NC(=O)NC(C)C)cc2CC(=O)N([C@@H](C)CO)C[C@@H]1C,/,0,/,/,/,/,
C[C@@H]1CN([C@H](C)CO)C(=O)Cc2cc(NS(=O)(=O)c3ccc(F)cc3)ccc2O[C@H]1CN(C)Cc1ccc(Oc2ccccc2)cc1,/,0,/,/,/,/,
